These results are taken from PubChem BioAssay (NCI).

SMILES strings stand for the structures. About 79,000 compounds went through this panel and 15% of them were active in at least one assay; those are over-represented in the sample as a whole. Values without a mark were called inactive. The source made the active and inactive calls. Cut-off read from the data, not from the text of the source: active = growth inhibition above about 70%; inactive = the rest.

Assay [1] is described as follows: NCI Yeast Anticancer Drug Screen. Data for the rad50 strain (AID 155).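 Note: 0% = growth of vehicle-only cultures of the same strain.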 Particulars: S. cerevisiae rad50 strain growth inhibition; at 50.0 µM; active compounds read high. The procedure, abridged: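 Yeast carrying a defined DNA repair defect were exposed to test compounds, and growth was compared with vehicle-treated controls to give percent inhibition.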
Assay [2] in a line: NCI Yeast Anticancer Drug Screen. Data for the mec2-1 strain (AID 157). Particulars: S. cerevisiae mec2-1 strain, at 50.0 µM, active compounds read high. The procedure, abridged:
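Yeast mec2-1 mutant treated with compound. Readout: growth inhibition vs vehicle controls.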

The nature of assay [3]: NCI Yeast Anticancer Drug Screen. Data for the sgs1 mgt1 strain (AID 161).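 Note: 0% = growth of cultures given vehicle only.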 Particulars: S. cerevisiae sgs1 mgt1 strain, at 50.0 µM, active compounds read high. The gist of the method: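 Genetically altered yeast, compound exposure, growth inhibition relative to vehicle.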
A short description of assay [4]: NCI Yeast Anticancer Drug Screen. Data for the cln2 rad14 strain (AID 165).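 Note: 0% = growth equal to vehicle treated cultures.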 Particulars: S. cerevisiae cln2 rad14 strain, at 50.0 µM, active compounds read high. The procedure, abridged: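 cln2 rad14 yeast strain; compound exposure; growth inhibition read vs vehicle controls.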
A short description of assay [5]: NCI Yeast Anticancer Drug Screen. Data for the bub3 strain (AID 167). Particulars: S. cerevisiae bub3 mutant strain, at 50.0 µM, active compounds read high. The gist of the method: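 Compounds were applied to a genetically altered yeast strain carrying a cell-cycle control defect. Growth inhibition was scored against vehicle-treated controls.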
Assay [6] is described as follows: NCI Yeast Anticancer Drug Screen. Data for the mlh1 rad18 strain (AID 175). Particulars: S. cerevisiae mlh1 rad18 strain growth inhibition; at 50.0 µM; active compounds read high. The procedure, abridged:
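Yeast w/ defined DNA-repair lesions; compound exposure; growth vs vehicle controls → % inhibition.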

Regarding `CC1=NC=C(O)c2ccccc2O1`, the growth inhibition is 24.4% in assay [1]; 12.4% in assay [2]; 26.8% in assay [3]; 15.6% in assay [4]; 14.9% in assay [5]; 21.4% in assay [6].

On to `Cc1cc(N(CCC#N)CCC#N)ccc1/C=C1\N=C(c2cc([N+](=O)[O-])ccc2Cl)N(c2cccc(Cl)c2)C1=O`, for which the growth inhibition in assay [1] is -19.4%; in assay [2] it was -20.2%; in assay [3], -23.9%; in assay [4] it was -7.6%; in assay [5], -6.05%; in assay [6], -29.2%.

Regarding `O=C(Nc1cccc2ccccc12)c1ccccc1`, the growth inhibition was 18.4% in assay [1]; -38.2% in assay [2]; -0.25% in assay [3]; -37.2% in assay [4]; -9.45% in assay [5]; 19.4% in assay [6].

Consider `CCOC(=O)c1ccc[n+]([O-])c1`, for which the growth inhibition was -2.35% in assay [1]; -9.95% in assay [2]; -18.6% in assay [3]; -107% in assay [4]; -13.2% in assay [5]; -10.8% in assay [6].

For the compound `CC(C)(C)CC(C)(C)N`, the growth inhibition was -2.65% in assay [1]; -4.8% in assay [2]; -16.9% in assay [3]; -41.5% in assay [4]; -2.35% in assay [5]; 20.6% in assay [6].

For `COc1ccc(C2(C)OC(=O)c3ccccc32)c2ccccc12` (stereo unspecified), the growth inhibition in assay [1] was 71% (active); in assay [2] it was 49.9%; in assay [3] it was 46.3%; in assay [4], 39.2%; in assay [5], 73.2% (active); in assay [6], 65.7%.

Regarding `COc1ccc(/C=N/n2cnc3c(sc(=S)n3-c3ccccc3)c2=O)cc1`, the growth inhibition was 23% in assay [1]; 1.1% in assay [2]; -8.45% in assay [3]; -1.7% in assay [4]; -23.7% in assay [5]; 12.8% in assay [6].

For the compound `CCCC[n+]1cc(C(N)=O)cc2ccccc21`, the growth inhibition was -3.9% in assay [1]; 7.3% in assay [2]; 3.25% in assay [3]; -44.5% in assay [4]; 5.7% in assay [5]; 9.45% in assay [6].

As to `CNC(=S)C(N)CCCC1NC(=S)N(C)C1=O` (stereo unspecified), the growth inhibition in assay [1] is 7%; in assay [2] it was 6.8%; in assay [3] it was -21.9%; in assay [4] it was 16.7%; in assay [5] it was 8.95%; in assay [6] it was 0.7%.

For the compound `C(=N\c1nc2ccccc2s1)/c1cccs1`, the growth inhibition in assay [1] is -15.7%; in assay [2] it was -34%; in assay [3], -14.8%; in assay [4], -5.95%; in assay [5] it was 3.45%; in assay [6], -19.4%.

With `CC12C(=O)OC3CCC1CC32` (stereo unspecified), the growth inhibition in assay [1] was 10.8%; in assay [2], 7.1%; in assay [3], -5.85%; in assay [4] it was -26.6%; in assay [5], 6.65%; in assay [6], 2.95%.

With `Cc1ccc(C)c(NC(=O)NCc2ccc(Cl)cc2)c1`, the growth inhibition is -7.65% in assay [1]; -41.2% in assay [2]; -11.4% in assay [3]; 13.2% in assay [4]; -58.1% in assay [5]; 10.2% in assay [6].

In the case of `CN(C)C(=S)Nc1ccc(S(=O)(=O)N2CCCCC2)cc1`, the growth inhibition in assay [1] was -7.9%; in assay [2] it was -28.4%; in assay [3], -2.7%; in assay [4] it was 1.15%; in assay [5], -16.4%; in assay [6] it was -7.85%.

For `Cc1c2oc3c(C)ccc(C(=O)NCCN4CCOCC4)c3nc-2c(C(=O)NCCN2CCOCC2)c(N)c1=O`, the growth inhibition in assay [1] is -8.1%; in assay [2], 29.6%; in assay [3], 37.5%; in assay [4], -26.5%; in assay [5], 38.9%; in assay [6] it was 15.8%.

As for `O=c1cnc2c(ccc3ccccc32)[nH]1`, the growth inhibition in assay [1] is -2.7%; in assay [2], -20.8%; in assay [3], -16.1%; in assay [4], 6.55%; in assay [5], 8.4%; in assay [6] it was -5.95%.

On to `Cn1c(=O)c2[nH]c(SCc3ccccn3)nc2n(C)c1=S`, for which the growth inhibition is 6.05% in assay [1]; -42.5% in assay [2]; -20.9% in assay [3]; -47.1% in assay [4]; -26.6% in assay [5]; 13.4% in assay [6].

For `COC(=O)[C@@H](CO)NC(=O)OC(C)(C)C`, the growth inhibition is -27.6% in assay [1]; -15% in assay [2]; -24.1% in assay [3]; 21.6% in assay [4]; 9.4% in assay [5]; -12.8% in assay [6].

Consider `NS(=O)(=O)c1ccc(NC(=O)Nc2ccccc2F)cc1`, for which the growth inhibition was -3.35% in assay [1]; -6.85% in assay [2]; -28.4% in assay [3]; -13.2% in assay [4]; 1.15% in assay [5]; 12.6% in assay [6].

For the compound `Cc1cc(Cl)c(Cl)cc1N`, the growth inhibition is -11.6% in assay [1]; -7.2% in assay [2]; 5.6% in assay [3]; -9.65% in assay [4]; 12.1% in assay [5]; 12.4% in assay [6].

On to `CC(=O)/C(C=Nc1c(C)n(C)n(C)c1=O)=C(/O)c1ccccc1`, for which the growth inhibition in assay [1] was 0.15%; in assay [2] it was 4.05%; in assay [3] it was -10.4%; in assay [4], 7.55%; in assay [5] it was -19.6%; in assay [6] it was 16%.

Take `Cn1cnc([N+](=O)[O-])c1Sc1nc2ncccc2[nH]1`: the growth inhibition in assay [1] is -5.6%; in assay [2] it was -7.1%; in assay [3], -20.1%; in assay [4] it was 16.6%; in assay [5], -8.9%; in assay [6] it was 0%.

For `O=C(O)CCc1ccc(NC(=O)CCl)cc1`, the growth inhibition was 4.05% in assay [1]; 14.6% in assay [2]; 17.3% in assay [3]; 8.35% in assay [4]; 5.45% in assay [5]; 14.7% in assay [6].

Take `Cc1ccc2nc(-c3ccc(N)cc3)sc2c1S(=O)(=O)O`: the growth inhibition in assay [1] is 3.3%; in assay [2] it was 2.15%; in assay [3], 6.8%; in assay [4] it was 2.45%; in assay [5], 2.3%; in assay [6] it was 5.65%.

In the case of `O=C1c2cc3c(cc2C(=O)c2[nH]ncc21)OCO3`, the growth inhibition in assay [1] is 60.5%; in assay [2], 30.4%; in assay [3], 16.7%; in assay [4], -20.2%; in assay [5], 19.1%; in assay [6], 17.2%.

With `COC(=O)NC(=O)CCC(=O)O`, the growth inhibition in assay [1] is -0.15%; in assay [2], -2.8%; in assay [3], 0.95%; in assay [4], -45.3%; in assay [5], 7%; in assay [6], 12.8%.

For the compound `CCOC(=O)CCC(=O)OCC`, the growth inhibition was 21.6% in assay [1]; 7.05% in assay [2]; 0% in assay [3]; 16.9% in assay [4]; 9.85% in assay [5]; 10.6% in assay [6].

With `CC(=O)Oc1c(C(=O)O)cccc1-c1ccccc1`, the growth inhibition in assay [1] is -12.8%; in assay [2], -7.1%; in assay [3], 9.6%; in assay [4] it was -15.8%; in assay [5], 30%; in assay [6] it was 4.95%.

For the compound `O=C(O)C(C(=O)O)C1CCCCCC1`, the growth inhibition in assay [1] was -34.4%; in assay [2] it was -6.6%; in assay [3], -17.9%; in assay [4], -29.9%; in assay [5], -1.9%; in assay [6], 14.2%.

Turning to `Cc1[nH]nc2c1NC(=O)OC(C)C2` (stereo unspecified), the growth inhibition in assay [1] was 11.8%; in assay [2], -2.9%; in assay [3] it was 0.9%; in assay [4] it was -9.85%; in assay [5], -2.85%; in assay [6], 2.9%.

With `CC(=O)NC1C(O)OC(COCc2ccccc2)C(OCc2ccccc2)C1OCc1ccccc1` (stereo unspecified), the growth inhibition is 6.9% in assay [1]; -1.8% in assay [2]; -10.4% in assay [3]; 7.25% in assay [4]; -5.35% in assay [5]; -15.1% in assay [6].

For the compound `O=[N+]([O-])c1ccccc1S(=O)(=O)N(CCCCCN(S(=O)(=O)c1ccccc1[N+](=O)[O-])S(=O)(=O)c1ccccc1[N+](=O)[O-])S(=O)(=O)c1ccccc1[N+](=O)[O-]`, the growth inhibition in assay [1] was -5.75%; in assay [2], -5.95%; in assay [3] it was 10.8%; in assay [4] it was 20.6%; in assay [5] it was -27.9%; in assay [6], -11.4%.

Take `CCCCN(CC)NC(=S)Nc1ccccc1`: the growth inhibition was -9.25% in assay [1]; 9.7% in assay [2]; -3.3% in assay [3]; -18.4% in assay [4]; 17.9% in assay [5]; 5.6% in assay [6].

Take `CCOC(=O)c1c(Nc2ccc(OC)cc2)n[nH]c1C`: the growth inhibition in assay [1] was -7.85%; in assay [2] it was -34.3%; in assay [3], 15.6%; in assay [4] it was 9.6%; in assay [5] it was 8.65%; in assay [6] it was -8.65%.

As for `CCCCN=CC(Cl)(Cl)C(=O)OCC`, the growth inhibition in assay [1] is -13.2%; in assay [2], -21.6%; in assay [3] it was -8.35%; in assay [4], 4.05%; in assay [5], -10.9%; in assay [6] it was -19.7%.

In the case of `COc1ccc2c(c1)NC(C(C)C)=NS2(=O)=O`, the growth inhibition in assay [1] is 17.9%; in assay [2], 15.8%; in assay [3] it was 17.4%; in assay [4] it was 4.95%; in assay [5], 18.4%; in assay [6], 25.8%.

Turning to `CCC(C)(C)N`, the growth inhibition was 0.3% in assay [1]; 2.7% in assay [2]; 4.25% in assay [3]; -73.2% in assay [4]; 9.15% in assay [5]; -20.2% in assay [6].

Take `CC(C)(N)COCOCC(C)(C)N`: the growth inhibition in assay [1] is 6.8%; in assay [2], -5.35%; in assay [3], -1.15%; in assay [4], 2.4%; in assay [5], 5.8%; in assay [6], 0%.

Turning to `CCOC(=O)/C=C/SCCC(=O)OC`, the growth inhibition in assay [1] is 37.3%; in assay [2], 21.9%; in assay [3], 7.9%; in assay [4], 12.4%; in assay [5] it was 15%; in assay [6], 40.8%.

For the compound `CNC(=S)SCc1ccc(Cl)cc1`, the growth inhibition is -10.6% in assay [1]; -12.5% in assay [2]; 11.4% in assay [3]; -36.6% in assay [4]; 40.8% in assay [5]; 2.7% in assay [6].

On to `Cc1ccc(S(=O)(=O)ON/N=c2\ccn(C)c3ccccc23)cc1`, for which the growth inhibition in assay [1] was 38.1%; in assay [2], 12.6%; in assay [3], 19.1%; in assay [4] it was -4.85%; in assay [5] it was 8.05%; in assay [6], 16.6%.

Turning to `O=C(Nc1ccccn1)c1ccccc1`, the growth inhibition is 35% in assay [1]; 19.6% in assay [2]; 15.6% in assay [3]; 11.6% in assay [4]; 26.4% in assay [5]; 31.8% in assay [6].
